About 3,700 (7%) of roughly 53,000 sequences were called active.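 The calls were made as follows: active = gene knockdowns whose robust z-score for IL-1 alpha signal is at least 2 or at most -2, so actives lie on both sides; inactive = the rest.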 This excerpt belongs to a sample that is enriched for actives.
Assay: Components of the Cytosolic LPS Sensing Pathway: Gene Identification via Genome-wide siRNA Screen;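 also: robust z of the log signal after scaling to non-targeting control siRNA wells of the plate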
Details: RAW264.7 macrophages, IL-1a HTRF, actives lie on both sides, screened at 100 nM (by protocol), cells primed 5 h with Pam3CSK4 first
Outline: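 Read-out: IL-1a HTRF on supernatant, divided by plate negative-control median ×100, log-transformed and converted to robust z-score. Cells were RAW264.7 given 100 nM siRNA, Pam3CSK4-primed 5 hours, then LipidA-transfected 24 hour.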

z-score, active:
AUGAAAACCAUUCCCAAUUTT against Olfr435 5.22, CCAGCAGCCUUCUAACUAUTT against Hnrnpa2b1 2.14, GGUUCUAAAACUUAACAAGTT against Brf2 2.7, GGCACUCCUGAUGUUCUCUTT against Cyb561d2 -2.96, GGCUAAAUCUCACACUCCATT against Mzb1 -2.18, GGUCUGUCUCGUCUACAAUTT against Gstm1 2.98, GAUCAGAUGUUUGGGACUUTT against Olfr512 2.25, GGUUGAUGGGUAAUAAACUTT against Nfatc4 -2.16, GGGUUUGUGGGAUACAAUCTT against Smarce1 2.97, GCCUAUGCUCAACUUCUCGTT against Thap4 -3.31, GCUGCUUUGCUAUCUCCUGTT against Apof -2.25, CGGUUAACUGGAAAGUGCGTT against Tmem132e 2.99, GGCUCAGUGAAGGCAAGUUTT against Hspb2 2.56, GGAUGUUUUAACUUGGAAATT against Sema5a 2.25, GGAUCUACGCAAGCAAGCATT against Oxnad1 2.12, GGAUGAAGGCCAUUCAAACTT against Hnrnpd 2.04

z-score, inactive:
GGACAUGACAUUUUUACGCTT against Cyp4f16 -1.26, GGAAAAGUAUUGGUAGACGTT against Steap4 -1.73, GGAAGAUGAUGUUUUAGGUTT against Pde7a 0.271, GGAAUAUGCUGCAAAAAUCTT against Camk2g -1.58, GCUUUGGAUAGUAGACAGCTT against BC055324 0.199, GCCACUCCUAUGAGUGUUATT against Cdk18 0.236, GGCAGAACUCAAAUUCUUGTT against AW209491 -0.35, AAGGUCGUUUACAUGAACATT against Fbxw20 1.19, CGGAACACCAAUAAGAGAATT against Hgd -0.667, GGCGUGUCUGUAAAAUCUUTT against Exo5 0.656, GGUUAUAGCAUCCUUAACUTT against Tmem208 1.06, GGAAAUCCAUGAGAAGGUGTT against Ctbp2 0.732, GGAGAAUGAGAUCAACCUGTT against Pah 0.618, GGUCAAGUAUCUGAGAAAATT against Selenoh 0.154, CCAUGUGACAGCAUUGUUGTT against Axin1 0.754, GCCCAGAGAAUGACCUAUATT against 9130019O22Rik 0.54, GGAUGACUCUAUCUUUCUATT against Igfbp4 0.892, GCAAGUUAAGGAUAUCAUGTT against Katna1 1.2, GGACAUAUUUCCAACAUGUTT against Mob3b -1.34, CCGAAGGACAGUGUUUAUUTT against Mfsd11 0.212, GGACAUGGAGAAAAAGUACTT against Styk1 0.547, GGAUAGAAAACAGUAUCUGTT against Fggy 1.07, GGCCAAGUUCCUUUGCAUATT against Lacc1 0.274, GGAGAGUCAAGUCUUUUCUTT against Dnal4 0.0546, GGUGGUGGAGAAGAUAGGATT against Pax8 -1.05, GGCAUGGAUUGGUGAGAUUTT against 9330175E14Rik -0.576, GCCUAUUCGAAUUUGGGAATT against Ogt -0.0977, CCAAGGUCUAAAAAAAUAGTT against Adamts19 -0.907, GGAGUUCUUCUUCAAUGAGTT against Kcnd3 -1.3, GGCUAUAAAAGCACAGUUUTT against Slc25a26 -0.61, CCGAGGUGAUUAGGAUAACTT against Traf3ip1 -0.694, GGAUCAGACAUGCAAGAGGTT against Xlr5c -1.81, CCCUGGGCAGUUUGCAUGUTT against Dgcr2 0.815, GGGAAAGGAAGUUGUUUUGTT against Epha2 0.878, GGUGGAGGCAGGAAAAUCUTT against Mrpl57 -0.808, CGUCAAUGAAUUCGACUCUTT against Pnlip 0.348, GCCCAAGGAGGCAUUGAUATT against Fbxo8 -0.653, GGGCUGUGAUCAAACAUGGTT against Ano9 -1.38, GGGACCGUGAAGAAAAUUUTT against Tmed11 -0.926, CCCAUUGGAACUGCUGUAATT against Metrnl 0.932, GGAUUAAGUGGUCAAAUGATT against Ugt2b36 -0.62, CGACUGGAAUCUAAUAACUTT against Fgf2 0.987, GCAGGGAGGCAUCUUCUUUTT against Olfr3 -0.22, GCACUACCACUGUCAGCAATT against Ldb3 -0.734, GGAAGCAGCAAAGAAGUUGTT against Olfr1109 0.918, CGGUGGUCACUGUGAAAUGTT against Nr1h5 0.0152, GGUGGUCUUUUCCCAGCAGTT against Msrb3 0.793, CCUUCUUAUUGCUUAACCCTT against Scd3 0.279, GGUGGAACAGGCAGAAUUCTT against Syn2 1.92, GGAUUUUUCAGAUUCUAGATT against Hs6st2 0.375, CCUUCUACUGGCAACCUAUTT against Zfp110 0.25, CCAGUAUGAGAACUACGAUTT against Loxl1 -0.345, GCCUGUAGCAGAGAACUUUTT against Tmem59l 1.1

— PubChem BioAssay AID1508600 (Functional Genomics Laboratory (NCATS/FGL), 2020)
